Calls of active or inactive are those of the source. Calls come from the whole dose curve.
target: Phosphatidylinositol 4-phosphate 5-kinase type-1 alpha (Homo sapiens) (UniProt Q99755); experiment: qHTS for Inhibitors of PI5P4K: PI4P5K-alpha 32P-ATP TLC Secondary Assay for Probe SAR; conditions: recombinant PI4P5K-alpha, 32P-ATP TLC phosphorimager
Source text: In addition to finding PI5P, we discovered the type II phosphatidylinositol 5-phosphate 4-kinase (PI5P4K) family (alpha, beta, gamma isoforms) that catalyze the conversion of PI5P to PI(4,5)P2. Alternatively, PI(4,5)P2 can also be synthesized through phosphatidylinositol-4-phosphate (PI4P) by the type I phosphatidylinositol 4-phosphate 5-kinases (PI4P5K). These PI5P4K enzymes therefore represent one way by which cells can regulate endogenous PI5P levels and play important roles in insulin signaling and in stress responses. […] A qHTS PI5P4K-alpha ADP-Glo assay was developed to identify specific modulators of human PI5P4K, phosphatidylinositol-5-phosphate 4-kinase (Type II PIPK). To confirm that the active compounds and their analogs were true and selective inhibitors, a secondary Thin-layer Chromatography (TLC) assays against recombinant PI5P4K-alpha, PI4P5K-alpha or PI5P4K-beta that utilize a radioactively labeled ATP were developed. The data herein is the result of the PI4P5K-alpha TLC assay. […]
The kinase reaction was carried out in a total of 50 microL of kinase buffer (50 mM HEPES pH 7.4 and 10 mM MgCl2) containing 20 microM of the lipids that were suspended by sonication. […] The radiolabeled product, PI(4,5)P2, was quantified with a phosphorimager (Molecular Dynamics, STORM840, GE Healthcare, Waukesha, WI, USA).

Sequence of Phosphatidylinositol 4-phosphate 5-kinase type-1 alpha (Homo sapiens) (Q99755 whole entry, looked up, canonical isoform): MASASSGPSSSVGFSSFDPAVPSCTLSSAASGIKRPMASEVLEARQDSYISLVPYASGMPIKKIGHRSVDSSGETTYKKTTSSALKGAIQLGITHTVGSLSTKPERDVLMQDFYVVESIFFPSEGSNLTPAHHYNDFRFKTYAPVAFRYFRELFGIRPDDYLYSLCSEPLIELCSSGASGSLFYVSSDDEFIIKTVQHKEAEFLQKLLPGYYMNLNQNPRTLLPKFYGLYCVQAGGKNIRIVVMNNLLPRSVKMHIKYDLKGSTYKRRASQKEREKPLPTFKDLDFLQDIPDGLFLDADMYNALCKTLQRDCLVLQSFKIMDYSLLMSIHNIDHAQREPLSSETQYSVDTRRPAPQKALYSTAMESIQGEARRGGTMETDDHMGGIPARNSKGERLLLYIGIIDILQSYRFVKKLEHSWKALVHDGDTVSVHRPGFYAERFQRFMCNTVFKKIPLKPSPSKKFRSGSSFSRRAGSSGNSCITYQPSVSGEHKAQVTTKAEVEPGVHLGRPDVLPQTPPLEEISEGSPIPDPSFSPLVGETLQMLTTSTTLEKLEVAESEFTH

Row | SMILES | Potency
1 | O=C1Nc2ccc(C(=O)c3ccco3)cc2/C1=C/c1cc(Cl)c(O)c(Cl)c1 | 0.498 µM (active)
